# From the supplement of paper PMC10042075
# Where a name gives a salt, the structure may show the parent alone.
# Tested on: LASCPC-01
# Test: cell viability relative to DMSO control (fraction); higher = less growth inhibition (more viable cells)
# Settings: 2 µM; 72 h
# Description: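 High-throughput single-dose screen in the LASCPC-01 NEPC cell line in 384-well plates. Cells were treated with each compound at 2 µM for 72 h, and viability was read by CellTiter-Glo luminescence. Values are normalised to the DMSO control (compound/DMSO) from three replicates; only the 5-HT-related subset of the 7315-compound library is given.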
row,Structure (SMILES),cell viability
1,CNCCc1c[nH]c2ccc(O)cc12 [N-omega-Methyl-5-hydroxytryptamine oxalate salt],1.11
